Compound activity from PubChem.
Sm TGR inh: qHTS Assay for the Inhibitors of Schistosoma Mansoni Peroxiredoxins; Schistosoma mansoni thioredoxin glutathione reductase (TGR), Q962Y6; purified TGR, DTNB reduction, TNB absorbance 405 nm; Potency, µM (doses to about 114 µM), for inactives: at the highest dose activity change, negative = inhibition, usual class: inhibitors; 360,000 compounds, 3% hits; also: % is scaled to controls: 0 for no effect and ±100 for the full control effect; nearly all actives have a fitted effect of over 60% in size
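Kinetic colorimetric format: TGR-catalysed, NADPH-driven DTNB reduction monitored via TNB absorbance. Enzyme dispensed at 20 nM; compound exposure 15 min at room temperature before reaction start.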
AmpC detergent: qHTS Inhibitors of AmpC Beta-Lactamase (assay with detergent) | P00811 | AmpC hydrolysis of nitrocefin, absorbance 480 nm, 0.01% Triton | Potency, µM (titrated, usually from 114 µM), for the others: at the top dose activity change, negative = inhibition, hits mostly inhibitors | 370,000 compounds, 0.041% hits | AID 485294, 2010;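 also: 0% = no-compound wells and -100% = no-enzyme wells; nearly all actives have a fitted effect of over 25% in size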
Target sequence (P00811 whole entry, looked up): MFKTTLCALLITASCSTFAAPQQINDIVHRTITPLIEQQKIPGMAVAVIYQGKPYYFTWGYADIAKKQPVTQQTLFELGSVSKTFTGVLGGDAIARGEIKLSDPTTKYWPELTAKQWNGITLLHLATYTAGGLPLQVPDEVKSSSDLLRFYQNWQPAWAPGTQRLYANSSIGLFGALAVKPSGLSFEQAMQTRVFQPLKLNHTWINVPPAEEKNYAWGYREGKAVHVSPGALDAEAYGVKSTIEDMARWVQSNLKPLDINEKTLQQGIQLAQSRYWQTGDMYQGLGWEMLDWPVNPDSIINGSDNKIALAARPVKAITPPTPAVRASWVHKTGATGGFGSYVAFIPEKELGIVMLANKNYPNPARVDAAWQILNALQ
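AmpC (5.3 nM in the dispensed reagent) in 20 mM phosphate pH 7.0 with 0.01% (detergent screen) or 0.0001% Triton X-100 was preincubated with compounds for 15 min at room temperature. Nitrocefin was then added from an 800 uM solution, and hydrolysis was followed at 480 nm.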
Pf growth 96h: Primary qHTS for delayed death inhibitors of the malarial parasite plastid, 96 hour incubation; P. falciparum luciferase reporter growth, 96 h; Potency, µM (top dose mostly 28.7 µM), for inactives: at the top dose activity change, negative = inhibition, most hits filed as inhibitors; 320,000 compounds, 6.9% hits; AID 504834, 2011; also: % is scaled to controls: 0 for no effect and ±100 for the full control effect
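Two-generation exposure (96 h) targets delayed-death phenotype. Reporter parasites carrying integrated firefly luciferase, in red cells at 2% hematocrit and 0.05% parasitemia final, kept at 37 C, 5% CO2; luminescence loss indicates inhibition.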
Pf growth 48h: Primary qHTS for delayed death inhibitors of the malarial parasite plastid, 48 hour incubation; P. falciparum luciferase growth in erythrocytes, 48 h; Potency, µM (titrated, usually from 28.7 µM), for inactives: at the top dose activity change, negative = inhibition, actives largely listed as inhibitors; 310,000 compounds, 5.9% hits; AID 504832, 2011; also: % is scaled to controls: 0 for no effect and ±100 for the full control effect
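Luciferase-expressing P. falciparum in infected erythrocytes (2% hematocrit, 0.1% parasitemia final) in RPMI 1640/0.5% Albumax were exposed to compound for 48 hours at 37 C, 5% CO2; growth read as luminescence.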
AmpC inh no detg: qHTS Inhibitors of AmpC Beta-Lactamase (assay without detergent); Potency, µM (titrated, usually from 57.1 µM), for the others: at the highest dose activity change, negative = inhibition, hits mostly inhibitors; AmpC nitrocefin hydrolysis, absorbance 480 nm, 0.0001% Triton; 330,000 compounds, 0.52% hits;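 also: plate controls were no compound for no effect and no enzyme for full effect; nearly all actives have a fitted effect of over 20% in size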
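AmpC (5.3 nM in the dispensed reagent) in 20 mM phosphate pH 7.0 with 0.01% (detergent screen) or 0.0001% Triton X-100 was preincubated with compounds for 15 min at room temperature. Nitrocefin was then added from an 800 uM solution, and hydrolysis was followed at 480 nm.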
SARS PLP yeast: qHTS of Yeast-based Assay for SARS-CoV PLP; S. cerevisiae expressing SARS-CoV PLpro, growth rescue; Potency, µM (series often up to 32.9 µM), without a hit: top-dose activity, positive = growth rescue, hits mostly activators; 330,000 compounds, 0.19% hits; AID 485353, 2010; calls by dose curve; also: 0% is about no effect; nearly all actives have a fitted effect of over 55% in size
* = called active by the depositor; ? = inconclusive; / = no result given; [ ] = remark or other dose. A selection: hits, their analogues and other compounds. The true share with any hit is near 12%. Unless noted, calls follow the shape of the dose curve; as a rule, active = well fitted curve in the direction sought with a large enough effect; inconclusive = small, poorly fitted or top-dose-only effect, or another doubt; inactive = no such curve, though single readings can be large; an effect the other way counts as inactive or inconclusive. Potency is read from the fitted curve at half-maximal effect.

SMILES | Sm TGR inh | AmpC detergent | Pf growth 96h | Pf growth 48h | AmpC inh no detg | SARS PLP yeast
COCCCn1c(C2CCCCC2)nc2oc3cc(OC)ccc3c(=O)c2c1=O | -6% | -8% | 0.93µM* | ? | -8% | 4%
Cc1ccc(C)n1-c1ccc(C(=O)N2CCOCC2)cc1 | 8.9µM* | -1% | 203% | -22% | 79% | 3%
O=[N+]([O-])c1ccc(-[n+]2c(-c3ccccc3)cc(-c3ccccc3)cc2-c2ccccc2)cc1 | 8% | -9% | 0% | ? | -1% | -5%
COc1ccc(-c2c3c([nH]c(=S)c2C#N)CCC3)cc1 | 45µM* | ? | -29% | -28% | -55% | 7%
COc1ccc(C(CC(=O)N2CCCC(C)C2)c2c(OC)cc(OC)c3ccc(=O)oc23)cc1 (centres undefined) | -12% | -6% | ? | 12µM* | 98% | 0%
CCN(CC)C(=O)c1cn(C)c2ccc(S(=O)(=O)N(CC)CC)cc2c1=O | 4% | 3% | 32% | -12% | -5% | 6%
O=C(c1cccnc1)N1CCN(C/C=C/c2ccccc2)CC1 | -5% | 3% | 33% | 13% | -4% | 5%
COC(=O)C1=C(C)NC2=C(C(=O)C(C(=O)OC)C(c3ccc(OC)cc3)C2)C1c1ccccn1 (centres undefined) | 2% | -3% | ? | ? | 7% | 3%
CN(Cc1nc2ccccc2c(=O)[nH]1)C(=O)c1cccc(NC(=O)c2cccs2)c1 | / | / | / | / | -32% | -3%
Cc1cc(C(=O)OCC(=O)NCCc2ccc(S(N)(=O)=O)cc2)c2ccccc2n1 | 4% | 0% | ? | -7% | -10% | 4%
N#CCc1nc(C(c2ccccc2)c2ccccc2)no1 | -7% | -6% | ? | ? | 18µM* | 2%
Cc1cccc(N2CCN(C(=O)C3CCCN(S(=O)(=O)c4cccc5nsnc45)C3)CC2)c1C (centres undefined) | 0% | -5% | / | / | / | /
Cc1ccc2c(c1)[nH]c1c(N3CCN(Cc4ccc5c(c4)OCO5)CC3)ncnc12 | -1% | -12% | / | 2.9µM* | -17% | -6%
CC(=O)N1CCN(C(=S)NC(=O)c2ccc(F)cc2)CC1 | / | / | / | / | -24% | -2%
Cc1ccc(C(=O)N2CCn3c(C)ccc3C2C)cc1 (centres undefined) | 22µM* | 4% | 14% | ? | 37% | -4%
O=C(c1ccc([N+](=O)[O-])o1)N1CCCCCC1 | / | / | / | / | -13% | -12%
O=C(Oc1c(CN2CCOCC2)cc(Cl)c2cccnc12)c1ccccc1 | -15% | ? | ? | ? | 29% | ?
O=C(Cc1ccc(S(=O)(=O)N2CCOCC2)s1)NCC(=O)Nc1ccccc1Br | 56µM* | 1% | -1% | 6% | -18% | 4%
Oc1c(CN2CCCCC2)cc(Br)c2cccnc12 | ? | 2% | ? | 2.6µM* | 1% | -40%
CCCCOc1c(Br)cc(CNCCCN2CCOCC2)cc1OC | 0% | -11% | 10µM* | 13µM* | 46% | -10%
C=CCCC(=O)Nc1nc(C)c(-c2csc(Nc3cc(Cl)ccc3OC)n2)s1 | 12% | -9% | ? | ? | -27% | -1%
Cc1cccc(NC(=O)c2cc(-c3cc(C)cc(C)c3O)n[nH]2)c1 | 2% | -12% | ? | ? | -46% | 0%
CCOC(=O)c1cnc(-c2ccccc2)nc1Oc1ccc(OC)cc1 | -8% | -9% | 5.2µM* | 8.3µM* | -6%[2.29 µM] | 2%
COc1cccc(C2CC(=O)N3CN(c4cccc(Cl)c4C)CSC3=C2C#N)c1OC (centres undefined) | 0% | ? | 0.93µM* | / | 71% | 2%
O=C(O)Cc1ccc(C(=O)CSc2ccccc2)s1 | 20µM* | 1% | 58% | 33% | ? | 0%
SMILES | Sm TGR inh | AmpC detergent | Pf growth 96h | Pf growth 48h | AmpC inh no detg | SARS PLP yeast
CCCCCCCCCCCCCCCCCC(=O)OC[C@@H](O)[C@H]1OC[C@H](O)[C@H]1O | / | / | 13% | -4% | / | /
CCOc1ccc(N2C(=O)CC(Sc3nnnn3-c3ccccc3)C2=O)cc1 (centres undefined) | 10µM* | -14% | 0% | -2% | 3% | -4%
O=C(Nc1ccc2ccccc2c1)c1nn(C23CC4CC(CC(C4)C2)C3)cc1Br | 14% | 0% | ? | ? | -1% | -13%
Cc1cccc(C(=O)Nc2cc3c(cc2N2CCCCC2)n(C)c(=O)n3C)c1 | -11% | 0% | / | / | / | /
Cn1cccc1/C=N/NC(=O)c1sc2cc(Cl)ccc2c1Cl | -18% | -1% | 2.3µM* | 7% | -2% | -6%
CCOC(=O)c1cnc(-n2nc(C)cc2C)nc1NC(C)c1ccccc1 (centres undefined) | 1% | 2% | ? | 2.1µM* | -26% | -3%
O=C(Nc1ccccc1Cl)c1cc(S(=O)(=O)N2CCCCC2)ccc1N1CCOCC1 | 0% | 2% | 5.9µM* | 9.3µM* | 24% | -4%
CCN(CC)S(=O)(=O)c1ccc2c(c1)nc(SCC(N)=O)n2-c1ccc(OC)cc1 | 2% | -11% | ? | / | 74% | -2%
CC(OC(=O)Cn1cnc2c1c(=O)n(C)c(=O)n2C)C(=O)NC1CCCCC1C (centres undefined) | -5% | -22% | 26% | 5% | -4% | 3%
O=C(CCN1C(=O)/C(=C/c2ccccc2)SC1=S)NC1CCS(=O)(=O)C1 (centres undefined) | 2% | -5% | 13µM* | ? | 23% | 3%
Cc1ccc(C(=O)CSc2nc(-c3ccccc3)ccc2C#N)cc1 | 0% | -12% | 30% | 32% | -31% | -23%
COc1ccc(CNCCC(c2ccccc2)c2ccc(OC(C)C)cc2)cc1OC (centres undefined) | 0% | 0% | ? | 9.3µM* | 57% | 0%
COc1ccc(-n2nnnc2C2CCN(S(=O)(=O)c3ccc(NC(C)=O)cc3)CC2)cc1 | 5% | 18% | / | / | / | /
CC(C)CCNC(=O)c1cccc(S(=O)(=O)N2CCc3ccccc32)c1 | -4% | 3% | ? | / | -18% | 7%
COc1cccc(CN2CCCC(N3CCc4ccccc4C3)C2)c1O (centres undefined) | -34% | 1% | -1% | ? | -9% | -3%
O=[N+]([O-])c1ccccc1-c1cc(-c2ccccc2)cc(-c2ccccc2)[n+]1Cc1ccccc1Cl | -3% | -8% | ? | 0.93µM* | 94% | -2%
CN1CCc2nc(SCc3ccccc3Br)c(C#N)cc2C1 | 22µM* | 7% | 13% | ? | 32% | 0%
